High-throughput results (PubChem)
Hits are enriched below; roughly 4.2% of the tested compounds scored in any of these assays.
NALP1 yeast inh – NALP1 inflammasome inhibitors in reconstituted yeast, colorimetric, S. cerevisiae, triplicate retest | S. cerevisiae NALP1/ASC/caspase-1 growth, X-gal OD620, 72 h | inhibition, % at 10 µM | hit rate 0.61% among 280,000 | AID 2071, 2009; in the data active means inhibition mostly above about 24%, no sharp cut-off; inactive means mostly below about 32%
V-ATPase pHluor – regulators of yeast V-ATPase proton pumping, primary screen, pHLuorin cytosolic pH fluorescence. S. cerevisiae. response, % at 10 µM. hit rate 0.37% among 350,000; in the data active means response mostly above about 7.3%, no sharp cut-off; inactive means mostly below about 5.4%; further: actives read high
tim23-1 inh – growth inhibitors of tim23-1 mutant yeast, primary screen, luminescence, uHTS | S. cerevisiae tim23-1 growth, BacTiter-Glo luminescence, 24 h | inhibition, % at 20 µM | hit rate 1.3% among 330,000;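 active means growth inhibition of the mutant yeast at or above 50%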;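 further: temperature-sensitive mutant grown at 25 °C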
TIM10 inh – growth inhibitors of isogenic TIM10 control yeast, primary screen, counter-screen for tim10-1 yeast inhibitor project, luminescence, uHTS; S. cerevisiae TIM10 strain growth, BacTiter-Glo luminescence, 24 h; inhibition, % at 10 µM; hit rate 1.4% among 330,000; AID 463195, 2010;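 active means inhibition of 40% or more at the single tested concentration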;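 further: wild-type TIM10 isogenic control strain grown at permissive 25 °C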
tim10-1 inh – growth inhibitors of tim10-1 mutant yeast, primary screen, luminescence, uHTS; inhibition, % at 20 µM; AID 463190, 2010; S. cerevisiae tim10-1 ts strain growth, BacTiter-Glo, 24 h; hit rate 2.2% among 330,000;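 active means inhibition of at least 40%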;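 further: mutant grown at 25 °C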
NALP3 yeast inh – NALP3 inflammasome inhibitors in reconstituted yeast, primary screen, luminescence, uHTS; Yeast reconstituted NLRP3/ASC/caspase-1, beta-gal luminescence, 24 h; inhibition, % at 10 µM; hit rate 0.39% among 330,000; AID 2825, 2010;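 active means inhibition of 50% or more; inactive means inhibition below 50%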
tim10-1 conf – growth inhibitors of tim10-1 mutant yeast, confirmation, single concentration, luminescence, S. cerevisiae. S. cerevisiae tim10-1 ts strain growth, BacTiter-Glo, 24 h. inhibition, % at 20 µM. shares compounds with tim10-1 inh. hit rate 56% among 7,400. AID 463213, 2010;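 active means inhibition of yeast growth at or above a set limit in either of two repeat tests at 20 µM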;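 further: tim10-1 mutant grown at permissive 25 °C to find synthetic lethal compounds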
tim10 confirm – growth inhibitors of wild-type TIM10 yeast, confirmation, counter-screen for tim10-1 synthetic lethality project, single concentration, luminescence, S. cerevisiae | hit rate 63% among 4,600 | inhibition, % at 10 µM | S. cerevisiae tim10 strain growth, BacTiter-Glo luminescence, 24 h | shares compounds with TIM10 inh;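 active means inhibition of yeast growth at or above a set limit in either of two replicates at 10 µM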; further: this counterscreen used the strain with wild-type TIM10
Large screens that a line does not name were inactive (follow-up assays come after a bar, where shown).

COc1ccc(-c2noc(N3CCCC(C(=O)Nc4ccc(C(C)=O)cc4)C3)n2)cc1 (centres undefined)	none
CN(C(=O)c1ccc(NC(=O)Cc2ccc(NC(=O)C3CCCN(C(=O)CCc4ccccc4)C3)cc2)cc1)C1CC1 (centres undefined)	none (no result: NALP1 yeast inh)
Oc1ccc(-c2n[nH]c(=S)n2Cc2ccccc2)cc1	none
Cc1ccc2c(c1)c(N=O)c(O)n2Cc1ccc(Cl)cc1	tim10-1 inh 49 | tim10-1 conf 36
Cc1cccc(CCNC(=O)c2oc3c(C)c(C)ccc3c2C)n1	none
COc1ccc(CCNC(=S)NC(=O)c2cccc(Cl)c2)cc1OC	TIM10 inh 40, tim10-1 inh 48 | tim10-1 conf 30 | tim10 confirm 41
COc1ccc(C(CNC(=O)c2oc3ccc(Br)cc3c2C)N2CCCCC2)cc1 (centres undefined)	none
Cn1cc(CN2CCC(n3nccc3NC(=O)Cc3ccccc3)CC2)cn1	none
Cc1cccc(NC(=S)NC(=O)C2CC2)c1	none
CCCCn1c(-c2csc3c2CCC(C)C3)n[nH]c1=S (centres undefined)	tim10-1 inh 51 | tim10-1 conf inactive
Cc1ccc(Cl)cc1N1CCN(C(=O)Cn2ncn3cccc3c2=O)CC1	none
O=C(NC1CCN(Cc2ccccc2)CC1)c1ccccc1OCc1ccccc1Cl	none
Cc1ccc(N(CC(=O)Nc2cccc(C)c2)S(=O)(=O)c2cccc3nonc23)cc1	TIM10 inh 44.2, tim10-1 inh 42.3 | tim10-1 conf 33.2 | tim10 confirm 38.7
CCC(=O)Nc1ccc(C(=O)OCc2ccccc2)cc1	tim10-1 inh 41 | tim10-1 conf 36
O=C(O)c1ccccc1C(=O)N1N=C2/C(=C/c3cccc([N+](=O)[O-])c3)CCCC2C1c1cccc([N+](=O)[O-])c1 (centres undefined)	tim10-1 inh 44 | tim10-1 conf inactive
CCOC(=O)C(C)Sc1nc(-c2ccccn2)ncc1OC (centres undefined)	none
CCNC(=S)N/N=C(\C)c1cccc([N+](=O)[O-])c1	tim10-1 inh 44.3 | tim10-1 conf inactive
COc1ccc(NC(=S)N(CCN(C)C)C(C)c2ccco2)cc1Cl (centres undefined)	none
CC(C)Cn1c(=S)[nH]c2cc(Cl)ccc21	TIM10 inh 50.0, tim10-1 inh 42.8 | tim10-1 conf inactive | tim10 confirm inactive
O=C(CSc1nc2nn(-c3ccccc3)c(=O)c-2c2n1CCCCC2)c1ccc(O)c(O)c1	none (no result: NALP1 yeast inh)
COc1ccc2nc(NC(=O)CN(c3ccc(C)cc3)S(=O)(=O)c3c(C)nn(C)c3C)sc2c1	TIM10 inh 41.5, tim10-1 inh 44.7 | tim10-1 conf 30.9 | tim10 confirm 44.1
CN(CC(=O)Nc1ccc(Cl)c(Cl)c1)C1CCCCC1	none
O=C(NC(=S)N1CCN(c2ccc(C(F)(F)F)cc2[N+](=O)[O-])CC1)c1cccs1	TIM10 inh 40.0, tim10-1 inh 43.8 | tim10-1 conf inactive | tim10 confirm inactive
COc1ccc(-c2csc3ncnc(N4CCN(C(=O)c5ccco5)CC4)c23)cc1	none (no result: NALP1 yeast inh)
COc1ccc(NC(=O)COC(=O)CN2C(=O)c3ccccc3C2=O)cc1	none (no result: NALP1 yeast inh)
COC(=O)c1cc(C(=O)NCC2CCCCC2)cc([N+](=O)[O-])c1	none
CCCCn1c(N)c(N(CC(C)C)C(=O)CN2C(=O)c3ccccc3C2=O)c(=O)[nH]c1=O	none (no result: NALP1 yeast inh)
Cc1cccc(NS(=O)(=O)c2ccc(C(=O)NCC(c3ccco3)N(C)C)cc2)c1C (centres undefined)	none
O=C(c1ccco1)N1CCN(c2ncnc3scc(-c4ccccc4)c23)CC1	TIM10 inh 44.3, tim10-1 inh 47.4 | tim10-1 conf 42.4 | tim10 confirm inactive
CC1=Nc2ccccc2/C1=C\c1nc(-c2ccccc2)oc1O	TIM10 inh 45, tim10-1 inh 42 | tim10-1 conf 34 | tim10 confirm 35
CCCCN(C(=O)C1=COCCO1)c1c(N)n(Cc2ccccc2)c(=O)[nH]c1=O	tim10-1 inh 43 (no result: NALP1 yeast inh) | tim10-1 conf inactive
O=C(/C=C\N1CCOCC1)c1ccc(Br)cc1	none
O=C(Nc1nc(-c2ccc(Cl)cc2)cs1)c1cccnc1	none
Cc1cc(OCC(=O)OCC(=O)Nc2ccc(Cl)cn2)ccc1Cl	none (no result: NALP1 yeast inh)
COc1ccc(C(CNC(=O)c2cncc(Br)c2)N(C)C)cc1 (centres undefined)	none
O=C(Oc1c(Br)cc(C(=S)N2CCOCC2)cc1Br)c1ccc(Cl)cc1	none
COC(C/C=C\C(=O)[C@H](C)OCc1ccccc1)OC	TIM10 inh 42.5, tim10-1 inh 44.1 (no result: NALP1 yeast inh) | tim10-1 conf 41.5 | tim10 confirm inactive
Cc1ccc2nc(-c3ccccc3)c(CN3CCN(c4ccccc4F)CC3)n2c1	TIM10 inh 51, tim10-1 inh 56 | tim10-1 conf 42 | tim10 confirm 37
Cc1ccc(/C=C/C(=O)Nn2cnnc2)cc1	TIM10 inh 41.7, tim10-1 inh 55.7 | tim10-1 conf inactive | tim10 confirm 38.8
Cc1nccn1-c1cc(C(C)(C)C)nc2c(-c3ccccc3)cnn12	TIM10 inh 53.8, tim10-1 inh 50.4 | tim10-1 conf 48.1 | tim10 confirm 54.7
CCOc1ccc(NC(=O)Cn2nnc(C(=O)NCc3ccc4c(c3)OCO4)c2N)cc1	none
CCCCc1ccc(NC(=S)NCc2cccs2)cc1	TIM10 inh 40, tim10-1 inh 46 | tim10-1 conf 43 | tim10 confirm 35
CCC1CCCCN1C(=O)CSc1nnc(-c2ccc(Cl)s2)o1 (centres undefined)	tim10-1 inh 51 | tim10-1 conf inactive
Cc1ccc(N2C(=O)CC(Sc3nc4ccccc4o3)C2=O)cc1Cl (centres undefined)	TIM10 inh 50, tim10-1 inh 59 | tim10-1 conf 43 | tim10 confirm 34
CC(=O)c1c(C)[nH]c(C(=O)COC(=O)CNS(=O)(=O)c2ccccc2)c1C	none
CC1CN(C(=O)Nc2ccc3snnc3c2)c2ccccc21 (centres undefined)	tim10-1 inh 47.5 | tim10-1 conf inactive
CN(CC(=O)Nc1ccc(Cl)c(Cl)c1)C(=O)C12CC3CC(CC(C3)C1)C2	TIM10 inh 59.7, tim10-1 inh 44.9 | tim10-1 conf inactive | tim10 confirm 53.3
CC(C)(C)c1oc(C(=O)O)cc1CN1CCOCC1	none (no result: NALP1 yeast inh)
Cc1ccc(S(=O)(=O)N2CCN(CC(=O)Nc3ccc([N+](=O)[O-])cc3)CC2)cc1C	none
